In all, about 280,000 compounds went through this assay and about 100 (0.036%) were called active. Roughly 11% stayed inconclusive and do not appear here. Calls follow the shape of the dose curve; as a rule, active = well fitted inhibition curve with a large enough effect in the signal ratio, with a control signal flat (not every such curve was filed as active); inconclusive = small, poorly fitted or top-dose-only effect, or effect the other way, or a change in a side signal; inactive = no such curve, though single readings can be large or run the other way; the % refers to the signal ratio. This excerpt belongs to a sample that is enriched for actives.
The compounds below were run against Muscleblind-like protein 1 (Homo sapiens) (UniProt Q9NR56) (assay: qHTS Assay for Inhibitors of MBNL1-poly(CUG) RNA binding). Conditions: TR-FRET MBNL1-His/biotin-(CUG)12 binding, 665/545 ratio; series mostly up to 57.5 µM; activity change, negative = inhibition: at the top concentration.
Excerpt: NIH Chemical Genomics Center [NCGC] NIH Molecular Libraries Probe Production Centers Network [MLPCN] MLPCN Grant: R03 MH087421-01 Assay Submitter (PI): Charles Thornton NCGC Assay Overview: Expanded CTG repeats in the 3' untranslated region of the DM protein kinase (DMPK) gene causes type I myotonic dystrophy (DM1). DM1 is a multi-systemic disease with a prevalence of 1/7000. Clinical features include myotonia, progressive muscle weakness and wasting, cardiac arrhythmia, insulin resistance, hypersomnolence, cataracts, and other symptoms. The pathogenic effect of expanded CTG repeats stems from deleterious effects of the mutant transcript. CUGexp mRNA accumulates in nuclear foci and sequesters proteins of the muscleblind family, of which MBNL1 is the most common family member in skeletal muscles. The binding interaction between MBNL1 and CUGexp tracts leads to deregulation of alternative splicing and is therefore a key molecular step in the pathogenesis of DM1. To target this binding interaction, we optimized a protein-RNA binding assay in 1536-well format for identification of small molecule inhibitors of biotinylated (CUG)12 and his-tagged MBNL1 binding. Protein-RNA complex of MBNL1-His and Biotin-(CUG)12 captures the detection reagents terbium-labeled anti-His antibody and streptavidin conjugated XL665. This brings the terbium label within close proximity to XL665 to allow time-resolved fluorescence resonance energy transfer (TR-FRET). Inhibitors of MBNL1-(CUG)12 binding will disrupt TR-FRET.
NCGC Assay Protocol Summary: This is a TR-FRET binding assay with MBNL1-His and Biotin-(CUG)12 RNA. The assay uses a ratiometric measurement. In the presence of MBNL1-(CUG)12 complex, the excitation energy is transferred to the XL665 acceptor label, causing emission at 665nm, while the 545nm donor signal […]. Data were normalized to the controls for basal activity (buffer only) and 100% activity (with MBNL1-(CUG)12). […] The final titration was 92 nM to 58 uM. (3) Add 1 ul of terbium labeled anti-His antibody (0.055 ng/ul final concentration) (4) Add 1 ul of streptavidin-XL665 (5 nM final concentration) (5) Incubate 60 min at room temperature (6) Detect the assay plate in a EnVision plate reader (PerkinElmer) with Ex=340 nm, Em1=665 nm and Em2=545 nm. Keywords: mytonic dystrophy type I, DM1, muscleblind like 1, MBNL1, CUG expansion, protein-RNA binding inhibitor, high throughput screening, MLSMR, MLSCN, NIH Roadmap, qHTS and NCGC
% is scaled to controls: 0 for no effect and ±100 for the full control effect.

Muscleblind-like protein 1 (Homo sapiens), sequence (Q9NR56 whole entry, looked up): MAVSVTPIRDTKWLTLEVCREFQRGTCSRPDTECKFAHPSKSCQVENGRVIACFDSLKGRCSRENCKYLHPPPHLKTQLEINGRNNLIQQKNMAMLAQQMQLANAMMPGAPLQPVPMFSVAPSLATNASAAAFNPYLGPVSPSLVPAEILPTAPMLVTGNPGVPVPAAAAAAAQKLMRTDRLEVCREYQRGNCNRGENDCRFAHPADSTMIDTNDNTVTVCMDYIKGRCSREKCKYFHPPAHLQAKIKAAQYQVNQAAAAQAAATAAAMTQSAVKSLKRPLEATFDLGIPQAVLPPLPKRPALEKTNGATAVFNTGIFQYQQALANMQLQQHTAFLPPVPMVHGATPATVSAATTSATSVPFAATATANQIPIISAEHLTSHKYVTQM

Activity change, negative = inhibition, inactive:
CC(C)c1ccc(N(C(=O)c2ccco2)C(C(=O)NC2CCCC2)c2cccnc2)cc1 (stereo unspecified) -3.31%, COc1ccccc1CCNS(=O)(=O)c1cn(C)nc1C -8.89%, CCOc1ccc(N(CC(=O)NCCc2ccc(F)cc2)S(=O)(=O)c2ccccc2)cc1 -2.54%, Cc1ccc(Cn2c(=N)c(S(=O)(=O)c3ccc(C)cc3)cc3c(=O)n4ccccc4nc32)cc1 -0.147%, C=CCSc1nc2c(c(=O)[nH]c(=O)n2C)n1Cc1ccccc1 2.71%, Cc1ccc(-c2csc(NC3OC(=O)c4ccccc43)n2)cc1 (stereo unspecified) -6.54%, Cc1ccc(C)c(NC(=O)c2cc(-c3cc(C)cc(C)c3O)n[nH]2)c1 -6.85%, Cc1ccccc1N1CCN(S(=O)(=O)c2ccc3ccccc3c2)CC1 -4.39%, Cc1ccc(CS(=O)Cc2ccc(C(=O)N3CCOCC3)o2)cc1 (stereo unspecified) -11.5%, CCn1cc(CN2CCN(CC(C)(C)C)C(CCO)C2)c2ccccc21 (stereo unspecified) -4.13%, Cc1ccc(-c2ccc(=O)n(Cc3ccc(F)cc3Cl)n2)cc1 12.1%, CC(C)(C)c1ccc(C(=O)N2CCN(CCNC(=O)C(=O)Nc3ccc(F)cc3)CC2)cc1 -4.23%, COc1ccccc1NC(=O)C1CCN(C(=O)c2ccc(C(C)(C)C)cc2)CC1 1.38%, COc1ccc(OC)c(CCNC(=O)c2nn(C)c3c2CS(=O)(=O)c2ccccc2-3)c1 -0.308%, Cc1cc2c(c(=O)n1Cc1ccccc1)C1O[C@](CCCCN3C(=O)c4ccccc4C3=O)(Cc3ccccc31)O2 41.3% [at 11.5 µM], COc1cccc(CNS(=O)(=O)c2ccc3c(c2)CC(C)N3C(C)=O)c1 (stereo unspecified) -2.37%, Cc1cccc(C(=O)N2CCCC(Nc3ccc(C(C)C)cc3)C2)n1 (stereo unspecified) -2.61%, Cc1ccc2nc(SCC(=O)NC3CCCC3)[nH]c2c1 2.22%, Cc1[nH]c(C)c(S(=O)(=O)N2CCN(c3cccc(C(F)(F)F)c3)CC2)c1C(=O)N1CCCC1 -7.48%, CS(=O)(=O)N(CC(=O)N1CCOCC1)c1cccc(Cl)c1Cl -5.06%, CCc1ccc(OCC(=O)NCC(c2ccc(Cl)cc2)N2CCCCC2)cc1 (stereo unspecified) -1.64%, Cc1c(C(=O)NCC(c2ccco2)N2CCCC2)oc2ccc(Cl)cc12 (stereo unspecified) -0.589%, N#Cc1ccccc1S(=O)(=O)N1CCN(C(=O)c2cc(-c3ccccc3)nn2-c2ccccc2)CC1 -1.69%, CCCCC(C(=O)NC(C)(C)C)N(Cc1ccccc1)C(=O)c1snc(C(N)=O)c1N (stereo unspecified) 14.6%, CS(=O)(=O)Nc1cccc(C2=NN(C(=O)c3cccc(F)c3)C(c3cccs3)C2)c1 (stereo unspecified) -1.54%, COc1cccc(CNC(=O)Cn2c(=O)oc3cc(S(=O)(=O)N4CCCCC4)ccc32)c1 0.231%, COc1ccc(NC(=O)c2sc3nc(C)nc(N4CCN(c5ccccn5)CC4)c3c2C)c(OC)c1 3.85%, CCCCc1nc2cc(C(=O)N3CCCCC3CCO)ccc2o1 (stereo unspecified) -5.36%, O=C(c1ccccc1)N1CCC(CC2CC(c3ccc(Cl)cc3)=NO2)(C(=O)NCC2CCCCC2)CC1 (stereo unspecified) 1.1%, O=C(c1ccco1)N1CCN(Cc2cccc(C(F)(F)F)c2)CC1 -2.19%, O=C(Nc1ccc(F)cc1)c1ccc(S(=O)(=O)NCc2cccnc2)cc1 2.75%, Cc1ccc(S(=O)(=O)N2CCN=C2SCc2c(F)cccc2Cl)cc1 -8.21%, COc1ccc(C)cc1Nc1n[n+](-c2ccccc2)c(-c2cccc(Cl)c2Cl)s1 3.46%, C=CCc1cccc(/C=N/NC(=O)COc2ccc(-n3cnnn3)cc2)c1O -7.5%, O=C1CCN(Cc2ccccc2)CCN1[C@H](CSc1ccccc1)c1ccccc1 0.153%, CC(C)c1ccc(NC(=O)C2CCCN(S(=O)(=O)c3cccnc3)C2)cc1 (stereo unspecified) -8.69%, COc1ccc(NC(=O)c2cccc3c2C(=O)N(CC2CCCO2)C3)cc1OC (stereo unspecified) 3.25%, COc1ccc2c3c(c(=O)oc2c1)C1O[C@](CCCCN2C(=O)c4ccccc4C2=O)(Cc2c1ccc1ccccc21)O3 -13% [at 11.5 µM], CC1CCCN(CCCNC(=O)CN2C(=O)COc3ccc(S(=O)(=O)N4CCOCC4)cc32)C1 (stereo unspecified) 0.952%, COc1cccc(OCC(O)CNC(=O)c2oc3c(C)c(C)ccc3c2C)c1 (stereo unspecified) 0.794%, O=C(NCc1ccccc1)c1onc(CSc2nc3ccccc3[nH]2)c1C(=O)NCc1ccccc1 -6.08%, CN(C)C(=O)CCC(=O)N1CCCCC1C(=O)Nc1ccc(Oc2ccccc2F)cc1 (stereo unspecified) 4.61%, COc1ccc(-c2cc(C(=O)N3CCN(Cc4ccc5c(c4)OCO5)CC3)on2)cc1OC -16.9%, COc1cc(C(=O)NCC2(c3ccccc3)CCCC2)ccc1OC(C)C 2.79%, O=C(Nc1ccc(S(=O)(=O)N2CCCCCC2)cc1)c1c(F)cccc1F -3.12%, CCCC[C@]12Cc3cc(OC)c(OC)cc3C(O1)C1=C(CC3(CCCCC3)OC1=O)O2 -1.93% [at 11.5 µM], COc1ccc(Oc2cn[nH]c2-c2ccc(OC)cc2O)cc1 -3.69%, CCOC(=O)N1CCC(N2Cc3cccc(C(=O)Nc4c(C)cccc4CC)c3C2=O)CC1 -1.3%, CC(C)CN(Cc1c(O)ccc2c(=O)c(-c3ccccc3)coc12)CC(C)C 0.152%, O=C(O)c1ccc2c(=O)n3c(nc2c1)/C(=C/c1ccc(OC(F)F)cc1OC(F)F)CC3 13.4%, CCOC(=O)C1(CCOc2ccccc2)CCN(Cc2cc(OC)cc(OC)c2)CC1 -2.55%, CNC(=O)c1sc(Nc2ccc(OCc3ccccc3)cc2)nc1C 5.13%, COc1cc(C(=O)NCc2cc3cc(Cl)ccc3n2C)cc(OC)c1OC -0.0457%, CCn1c(=S)sc2c(=O)n(CC(=O)Nc3cccc(Br)c3)c(C)nc21 15.9%, Cc1ccc(OCC(=O)NC(C)c2ccccc2)cc1C (stereo unspecified) -0.996%, COc1ccc(CNS(=O)(=O)c2ccc(NC(=O)N3CCCCC3)cc2)cc1 -0.189%, COc1ccc2[nH]c(=O)c(CN(Cc3cccnc3)S(=O)(=O)c3ccccc3F)cc2c1 -1.3%, CSc1ccccc1OCc1cc(C(=O)N(C)CCc2c(C)n[nH]c2C)no1 -8.57%, CCOc1ccc(NC(=O)C2CCN(C(=O)N3CCOc4ccccc43)CC2)cc1 -1.3%, CCOc1c(OC)cccc1C(=O)NCC1(c2ccccc2)CCCC1 2.88%, Cc1cc(=O)oc2c3c(cc(OCC(=O)NCc4ccccn4)c12)OC(C)(C)CC3 0.749%, OC(CNCCc1ccc(Cl)cc1Cl)COc1ccccc1 (stereo unspecified) -3.91%, Cc1nc2nc(SCC(=O)Nc3cccc(F)c3)[nH]c2cc1Br 30.1%, CCc1ccccc1N(CC(=O)NCC1CCCO1)C(=O)CCC(=O)Nc1nccs1 (stereo unspecified) 1.16%, Cc1ccccc1NC(=S)NC(=O)Cc1ccc(Cl)cc1 -7.62%, O=C(C1CCCN(S(=O)(=O)c2ccccc2)C1)N1CCN(c2ccc(F)cc2)CC1 (stereo unspecified) -5.05%, CCOC(=O)N1CCN(Cc2nc3cc(NC(=O)CC)ccc3n2CC)CC1 -6.4%, Cc1cc(CN(C)C(=O)c2cc(COc3ccc(C)c(C)c3)on2)n[nH]1 96%, CC1C(=O)Nc2ccc(S(=O)(=O)N3CCN(c4ccccc4F)CC3)cc2NC1=O (stereo unspecified) -5.31%, CC(=O)N1CCC(C(=O)OCc2ccc(Cl)cc2)(c2ccccc2)CC1 -3.45%, COC(=O)c1cc(S(=O)(=O)Nc2ccc(C)c(F)c2)c[nH]1 -2.51%, CCC(C(=O)OC)n1cnc2scc(-c3ccc(C)cc3)c2c1=O (stereo unspecified) 2.27%, COc1ccc(OC)c(NC(=O)CN(C)CCOc2ccc(Br)cc2)c1 6.51%, CC(=O)c1cc2c(cc1NC(=O)Cn1nc(-c3ccc(F)cc3)ccc1=O)OCO2 7.1%, CCNC(=O)N1CCCC(C(=O)c2ccc(-c3ccccc3)cc2)C1 (stereo unspecified) -6%, COc1cccc(C2CC(c3cccs3)=NN2C(=O)CSC2=NCCS2)c1OC (stereo unspecified) 4.55%, COc1ccc2c(C)c(CCC(=O)NC3CC3)c(=O)oc2c1C 8.67%, CC(C)C[C@@H](COc1ccccc1)N1CCN(CC(C)C)CCC1=O -6.55%, COc1ccc(C(=O)NC2CCN(C(=O)Nc3ccc(F)cc3)CC2)cc1 -6.59%, COc1cc(CCC(=O)N2CCN(c3ccccc3Cl)CC2)cc(OC)c1OC 1.98%, Cc1ccc(-n2nc3c(=O)n(C(C)C(=O)NCc4ccc5c(c4)OCO5)nc(C)c3c2C)cc1 (stereo unspecified) 10.1%, COc1ccc(-c2nn(-c3ccccc3)cc2/C=C2/SC(=S)N(CCCC(=O)O)C2=O)c(C)c1 -2.61%, FC(F)(F)c1nnc2c3ccccc3c(Cl)nn12 -1.44%, CCCCC(=O)Nc1ccccc1N1CCN(c2ccc(F)cc2)CC1 -1.94%, C=CCSc1nnc(N2C(=O)C(O)=C(C(=O)c3ccco3)C2c2ccc(F)cc2)s1 (stereo unspecified) 67.4%, COc1cnc(-c2ccccn2)nc1Oc1ccc(C(C)(C)C)cc1 -0.362%, CSc1ccc(S(=O)(=O)N2CCC(C(=O)NCCc3ccccc3)CC2)cc1 1.41%, Cc1cc(=O)n2[nH]c(-c3cccc(Cl)c3)cc2n1 -2.55%, O=C(c1ccccc1F)N(Cc1ccccc1)Cc1ccccc1 5.42%, Cc1cnc(C)c(N2CCN(C(=O)C3CCC(=O)N(CCc4cccc(F)c4)C3)CC2)n1 (stereo unspecified) -0.81%, CC(=O)c1cccc(NC(=O)CN2C(=O)c3cccnc3Oc3ccc(Cl)cc32)c1 7.23%, CCN(CC(=O)Nc1ccc(C)c(S(=O)(=O)N(C)C)c1)Cc1ccccc1 -1.99%, COc1ccc(COC(=O)c2ccc(Cl)c(S(=O)(=O)N3CCOCC3)c2)cc1F -3.53%, CN(Cc1ccccc1)C(=O)c1ccc(COc2ccccc2)cc1 -3.12%, Cc1sc2ncn(CC(=O)NCCCC(=O)N3CCN(c4ccccc4F)CC3)c(=O)c2c1C -3.39%, CCN1CCN(c2sc(S(C)(=O)=O)nc2S(=O)(=O)c2ccc(Cl)cc2)CC1 -3.33%, COc1ccc(-c2nc3ccccc3c(=O)n2CCc2ccc(O)cc2)cc1 -4.74%, COc1cc(/C=C/C(=O)N2CCc3ccccc3C2)cc(OC)c1OC 14%, CN(C(=O)CN1C(=O)/C(=C/c2ccc(Cl)cc2)SC1=S)C1CCS(=O)(=O)C1 (stereo unspecified) 12.8%, Cc1cc2oc(=O)cc(CN(C)Cc3ccc(OC(F)F)cc3)c2cc1Cl 13.6%, CN(CC1CCCN(CCc2cccc(C(F)(F)F)c2)C1)C(=O)c1ccc2nc[nH]c2c1 (stereo unspecified) -3.08%

From PubChem BioAssay AID2675 (National Center for Advancing Translational Sciences (NCATS), 2010)
